Among all 100,000 compounds or so, about 440 (0.44%) were called active. This excerpt belongs to a sample that is enriched for actives. Values without a mark were called inactive. Rule as the data show it: active = inhibition above about 21% (passing the limit was not always enough); inactive = the rest.
Molecular target: 1,4-dihydroxy-2-naphthoyl-CoA synthase (Mycobacterium tuberculosis (strain ATCC 25618 / H37Rv)) (UniProt P9WNP5)
Assay: M. tuberculosis MenB inhibitors, primary screen, biochemical, absorbance (AID 540299)
Settings: MenB enzyme assay, absorbance read-out; active compounds read high; concentration not given here

Sequence of 1,4-dihydroxy-2-naphthoyl-CoA synthase (Mycobacterium tuberculosis (strain ATCC 25618 / H37Rv)) (P9WNP5 whole entry, looked up): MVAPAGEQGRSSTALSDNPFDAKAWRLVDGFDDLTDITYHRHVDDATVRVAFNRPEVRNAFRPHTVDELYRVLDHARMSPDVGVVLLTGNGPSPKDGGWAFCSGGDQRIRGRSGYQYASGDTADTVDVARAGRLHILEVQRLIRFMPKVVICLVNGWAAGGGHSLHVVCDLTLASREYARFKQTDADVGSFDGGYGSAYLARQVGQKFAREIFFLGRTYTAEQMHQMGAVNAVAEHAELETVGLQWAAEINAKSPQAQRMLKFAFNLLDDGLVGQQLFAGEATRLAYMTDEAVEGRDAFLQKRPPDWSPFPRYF

| SMILES | inhibition |
| --- | --- |
| Cc1cccc(COC(=O)Nc2ccc(N3CCCCC3)cc2)c1 | -13.2% |
| Cn1c(=N)n(CC(=O)C23CC4CC(CC(C4)C2)C3)c2ccccc21 | -12% |
| COC(=O)c1ccc(NC(=O)C(C(C)C)N2C(=O)c3ccccc3C2=O)cc1 (stereo unspecified) | 0.235% |
| O=C(O)C1CCCN(C(=O)c2cnn(-c3ccccc3)c2-n2cccc2)C1 (stereo unspecified) | 1.1% |
| CCN(c1ccccc1)S(=O)(=O)c1cccc(C(=O)O)c1 | -9.9% |
| Cn1c(=O)c(=O)n(C)c2cc(N3CCCCC3)c(NS(=O)(=O)c3ccc(Br)s3)cc21 | -15.3% |
| COc1cccc2c1C(=O)C1C(O)=C3C(=C(O)C1C2=O)C[C@@](O)(C(=O)CO)C[C@@H]3OC1CC(N)C(O)C(C)O1 (stereo partly specified) | 4.12% |
| CCNc1nnc(-c2ccc(C)cc2)s1 | -8.94% |
| COC(=O)Cc1cnc(NC(=O)CSc2nc(C(C)C)cc(=O)[nH]2)s1 | -54% |
| COc1ccc2nc(SC)[nH]c2c1 | 0.13% |
| CC1CCCCN1CC(=O)Nc1cc(C(C)(C)C)nn1-c1ccccc1 (stereo unspecified) | 7.46% |
| CC(Sc1nnnn1C)C(=O)C12CC3CC(CC(C3)C1)C2 (stereo unspecified) | -36% |
| O=C(Nc1ccccc1)c1ccco1 | -38.1% |
| CN(CC(=O)Nc1ccccc1SCC#N)Cc1ccc(-c2ccc(Br)cc2)o1 | 30.3% (active) |
| O=C(COc1ncnc2c1cnn2-c1ccccc1)N1CCc2ccccc21 | -28.4% |
| CCOC(=O)c1[nH]cnc1C(=O)NC1CCCCC1 | -17.9% |
| C/[N+]([O-])=C\c1ccc(-c2ccccc2)cc1 | -18.5% |
| COc1cccc(-n2c(=S)sc3c(=O)n4[nH]c(=O)c5ccccc5c4nc32)c1 | -24.4% |
| COCC(=O)N(CCc1ccccc1)Cc1cc2cccc(C)c2n2nnnc12 | 5.43% |
| O=C1CCC(=O)N1CNc1ccc(-c2ccccc2)cc1 | -8.33% |
| O=C(NCCc1ccccc1)Nc1ccccc1 | 8.56% |
| COc1ccc(-c2noc(CNC3CCCCC3)n2)cc1 | -2.19% |

| SMILES | inhibition |
| --- | --- |
| CCn1nnnc1SCC(=O)c1ccc(C)cc1C | 33.1% (active) |
| COC(=O)c1c(NC(=O)CCN2CCOCC2)sc2c1CCCC2 | -12.6% |
| O=C(Cn1cnc2ccccc2c1=O)NCCSCc1ccco1 | -21.3% |
| COc1ccc(CNCC(O)c2nnn(C)n2)cc1OC (stereo unspecified) | -32.7% |
| Cc1cc(C(=O)N2CCCC2)on1 | -1.16% |
| CCN(CC)C(=O)COc1ccc(/C(C)=N/NC(=O)Cc2ccccc2)cc1 | -14.7% |
| CCNC(=S)N1CCn2cccc2C1c1cccs1 (stereo unspecified) | -29% |
| CC1CCNC(c2cccn2C)CC1 (stereo unspecified) | -2.11% |
| CCc1ccc(-c2nnn(Cc3nn[nH]n3)n2)cc1 | 42.6% (active) |
| Cc1cc(N2CCN(C3CCCCC3)CC2)c2nncn2n1 | 0.645% |
| CCc1ccc(N/N=C(\C#N)C(=O)N2CCN(C)CC2)cc1 | -139% |
| CC(=O)Oc1ccc(N(C(C)=O)S(=O)(=O)c2ccc(Cl)cc2)cc1 | -5.01% |
| Cc1ccccc1NC(=O)COC(=O)c1ccccc1 | 4.34% |
| COc1ccc(Cc2nnc3n2N=C(N)CS3)cc1 | 8.07% |
| COCCN=c1scc(-c2ccco2)n1/N=C/c1ccc(OC)cc1 | -60.5% |
| O=C(O)CSc1nnc(COc2ccc(Cl)cc2)n1-c1ccc(Br)cc1 | -31.3% |
| COc1ccc(OCC(=O)N2CCC(C(N)=O)CC2)cc1 | -7.08% |
| COc1nc2nonc2nc1OC | 26.7% |
| Cc1cc(C)nc(SCC(=O)N2CCCC2c2cccs2)n1 (stereo unspecified) | -1.45% |
| O=C(On1c(-c2ccccc2)nc2ccccc2c1=O)c1cccc(C(F)(F)F)c1 | 11.4% |
| CC(C)c1ccc(S(=O)(=O)N2CCN(S(=O)(=O)c3ccc(C(C)C)cc3)C(C)C2)cc1 (stereo unspecified) | -17.6% |
| CCC(=O)c1c(O)ccc2c(C)cc(=O)oc12 | 2.91% |

| SMILES | inhibition |
| --- | --- |
| CN1C(=O)CS/C1=C\C(=O)c1cccs1 | -16.1% |
| O=C(NCc1ccco1)OCC(F)(F)F | 8.37% |
| O=S1(=O)CCC(NC2CCCCC2)C1 (stereo unspecified) | 49.9% (active) |
| CNCC(O)CN1CCN(c2ccccc2OC)CC1 (stereo unspecified) | -10.5% |
| CCc1cc(CC)c(CO)c(CC)c1/C=N/O | -27% |
| COc1cc(C(=O)N2CCC(n3nnc4cc(F)ccc43)CC2)cc(OC)c1OC | -27.8% |
| CCCC(CCC)C(=O)Nc1ccc(NC(=O)c2ccco2)cc1 | 34.4% (active) |
| CCCc1ccc(OCCNC(C)=O)c(OC)c1 | 11.5% |
| CCOC(=O)c1cnc2cc(C(F)(F)F)ccc2c1N1CCCCCC1 | -32.7% |
| Oc1ccc(SSc2ccc(O)cc2)cc1 | 40.7% (active) |
| O=C(Nc1ccccc1C(=O)N1CCCC1)Oc1ccccc1 | 3.13% |
| O=C(O)c1ccc(NC(=O)C2CC2)cc1 | 0% |
| CC(=O)NC1C(Oc2ccccc2)OC(CO)C(O)C1O (stereo unspecified) | -6.61% |
| COc1ccc(-c2nn(C)c3ccccc23)cc1 | 4.51% |
| CN(Cc1cccc(Cl)c1Cl)CC(O)COCc1ccccc1 (stereo unspecified) | -5.12% |
| COc1ccc(S(=O)(=O)N(C)C)cc1 | -20.5% |
| Cc1ccc(NC(=O)CN2CCc3ccccc32)cc1C | -19.3% |
| CC(=O)n1c2ccccc2c2nc(C)sc21 | -21.4% |
| CCOC(=O)c1ccc(NC(=O)C(CC)Sc2nnc(C)n3c2cc2occc23)cc1 (stereo unspecified) | -38.3% |
| Cc1cc(NC(=O)COC(=O)C2CSC3(C)CCC(=O)N23)no1 (stereo unspecified) | -17% |
| COc1ccc(-c2noc(CC(=O)N(C(C)C)C3CCCCC3)n2)cc1 | -38.9% |
| CCC(/C=N/N1C(=O)c2ccccc2C1=O)CC | 4.86% |

| SMILES | inhibition |
| --- | --- |
| COc1cccc(NC(=O)CC2CCCCC2)c1 | -13.2% |
| O=S(=O)(NCCc1ccccc1)c1ccccc1 | 10.7% |
| CC1CN(C(=O)COC(=O)c2c(F)cccc2F)CC(C)O1 (stereo unspecified) | -14.9% |
| Clc1cccc(Nc2nnc(-c3ccc(Br)cc3)o2)c1 | 1.27% |
| O=C(OCc1ccc(-c2cc(C(F)(F)F)cc(C(F)(F)F)c2)o1)c1ccc2c(c1)CCO2 | -6.53% |
| CCN1C(=O)C2C(c3cccs3)NC(C)(C(=O)OC)C2C1=O (stereo unspecified) | 15.1% |
| N#Cc1nc(NC(=O)c2cc(-c3cccs3)nc3ccccc23)[nH]c1C#N | -0.59% |
| O=C(Cn1c(=O)oc2ccccc21)N(Cc1ccco1)CC1CCCO1 (stereo unspecified) | 2.87% |
| CN1CCN(n2c(-c3ccc(Cl)cc3)csc2=Nc2ccccc2)CC1 | -4.88% |
| CCO/C(C)=N\Oc1nc2nonc2nc1O/N=C(/C)OCC | 28.8% (active) |
| O=S(=O)(/C=C/c1ccccc1)N1CCN(CCc2ccncc2)CC1 | -2.97% |
| N#CC1=C(N)/C(=C\c2ccc(Cl)c(Cl)c2)SC1=N | -31% |
| CCOC(=O)c1c(NC(=O)c2cc(-n3cnnc3)ccc2Cl)sc2c1CCCC2 | -11.9% |
| C=CCN(CC=C)C(=O)CSc1nnnn1-c1ccc(C)cc1C | -1.92% |
| CC(Sc1nnc(COc2ccccc2)n1-c1ccccc1)C(=O)O (stereo unspecified) | 44.3% (active) |
| O/N=C(/c1ccccc1)c1ccccn1 | 17.8% |
| Cc1ccc2oc(=O)c3cnn(CC(=O)n4c(C)cc5ccccc54)c3c2c1 | -3.43% |
| COc1ccc(C(=O)NNc2nnc(C(C)(C)C)c(=O)n2N)cc1 | 1.4% |
| Cc1nnc(NC(=O)CSc2nnc(CNC(=O)c3ccccc3F)n2C)s1 | 27.8% |
| Cc1ccc2c(c1)cc(CN(Cc1ccco1)C(=O)c1ccccc1)c1nnnn12 | 32.8% (active) |
| CCN1C(=O)C(C(=O)NC(C)c2ccccc2)C2CC1(C)Oc1ccccc12 (stereo unspecified) | 25.7% |
| CN(Cn1nc(Nc2ccccc2F)sc1=S)C1CCCCC1 | 4.42% |

| SMILES | inhibition |
| --- | --- |
| Cc1cccc(-n2nnnc2SCC(=O)c2c[nH]c3ccccc23)c1 | -3.22% |
| COc1ccc(OCCNS(=O)(=O)Cc2ccccc2)cc1 | -18.2% |
| CN(C)c1ccc(C=Nc2cc(Br)c3c(c2)OCCO3)cc1 | 7.11% |
| CC(C)(C)c1oc2cc(Br)c(O)cc2c1C(=O)O | -32.6% |
| O=CN/N=C/c1cn(-c2cccs2)nc1-c1ccccc1 | -3.73% |
| CCOC(=O)c1ccc2c(c1)[nH]c(=O)c(=O)n2CC | 5.07% |
| CCNS(=O)(=O)c1ccc(-c2cc(C)no2)s1 | -3.52% |
| CCCC1(C(=O)OC)NC(c2ccco2)C2C(=O)N(C)C(=O)C21 (stereo unspecified) | 29.6% (active) |
| CCO/C=N/c1c(C(=O)OCC)c2nc3ccccc3nc2n1Cc1ccccc1 | -29.7% |
| Oc1ccc(-c2cccc(-c3ccc(O)cc3)c2)cc1 | -21.5% |
| CN1C(=O)C(C)(C)c2cc(S(=O)(=O)NCCc3ccco3)ccc21 | -23.9% |
| CCOC(=O)CCSc1ccccn1 | -3.2% |
| Cc1nc2ccc(NC(=O)CC(C)(C)C)cc2s1 | -7.18% |
| Cc1ccc(NC(=O)CC(C)S(=O)(=O)c2ccc3c(c2)SCC(=O)N3)cc1 (stereo unspecified) | -27.7% |
| Cc1cc(C)nc(N2CCCC(C)C2)n1 (stereo unspecified) | -26.5% |
| CCN(c1ccccc1)S(=O)(=O)c1ccc(Sc2nnc(-c3cccs3)n2CC2CCCO2)nc1 (stereo unspecified) | -29.5% |
| COc1ccc(C(=O)OCc2ccccn2)cc1 | -2.18% |
| O=C(COC(=O)Cn1[nH]c(=O)c2ccccc2c1=O)Nc1ncc(Cl)cc1Cl | 1.74% |

— PubChem BioAssay AID540299 (ICCB-Longwood Screening Facility, Harvard Medical School, 2011)
